Hits are enriched below; roughly 2.6% of the tested compounds scored in any of these assays.
Cruzain inh Det: blocks cruzain activity in presence of Triton detergent | P25779 | purified cruzain, Z-FR-AMC fluorescence, 0.01% Triton | Potency, µM, hits mostly inhibitors | 0.43% of 200,000 active; also: nearly all actives have a fitted effect of over 40% in size
Target sequence (P25779 123-467 limits assumed): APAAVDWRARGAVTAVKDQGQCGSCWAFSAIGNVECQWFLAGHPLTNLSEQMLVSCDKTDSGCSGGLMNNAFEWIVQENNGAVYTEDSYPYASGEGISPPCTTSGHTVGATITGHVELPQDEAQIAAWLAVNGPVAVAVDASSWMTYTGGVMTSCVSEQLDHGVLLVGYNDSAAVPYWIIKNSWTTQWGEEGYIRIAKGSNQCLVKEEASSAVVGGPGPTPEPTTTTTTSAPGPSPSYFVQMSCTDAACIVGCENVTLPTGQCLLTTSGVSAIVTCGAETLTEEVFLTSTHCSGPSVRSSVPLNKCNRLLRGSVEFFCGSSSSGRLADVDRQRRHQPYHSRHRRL
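In this qHTS format, compounds are incubated with 1.5 nM cruzain for 15 min at room temperature before 2 uM Z-FR-AMC is added. Release of AMC is followed at 360/450 nm, and progress is taken as the 60 s fluorescence difference.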
Cruzain inh noDet: inhibitors of Trypanosoma cruzi cruzain without detergent. P25779. purified cruzain, Z-FR-AMC fluorescence, no detergent. Potency, µM, hits mostly inhibitors. 2.3% of 200,000 active; also: nearly all actives have a fitted effect of over 40% in size
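Detergent-free condition (0.00005% Triton X-100) in acetate buffer pH 5.5 with DTT. 1.5 nM enzyme and compound were pre-mixed 15 min, then 2 uM Z-FR-AMC substrate added; reaction progress from fluorescence change between first and third reads (60 s).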
Papain inh: blocks papain protease activity, flagging nonselective cruzain hits; shares compounds with Cruzain inh Det; purified papain, Z-FR-AMC fluorescence cleavage; Potency, µM, hits mostly inhibitors; 41% of 410 active; AID 2161; also: nearly all actives have a fitted effect of over 35% in size
Target sequence (P00784 whole entry, looked up): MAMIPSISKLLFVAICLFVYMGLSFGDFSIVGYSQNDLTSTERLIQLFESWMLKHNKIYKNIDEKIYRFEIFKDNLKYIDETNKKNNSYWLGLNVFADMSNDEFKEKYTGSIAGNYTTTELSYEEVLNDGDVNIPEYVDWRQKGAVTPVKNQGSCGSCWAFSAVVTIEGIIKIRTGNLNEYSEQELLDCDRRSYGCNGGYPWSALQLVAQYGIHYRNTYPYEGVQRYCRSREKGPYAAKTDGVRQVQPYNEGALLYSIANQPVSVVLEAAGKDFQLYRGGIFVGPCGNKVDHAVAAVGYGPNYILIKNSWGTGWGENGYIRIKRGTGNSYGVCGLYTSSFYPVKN
Large screens that a line does not name were inactive (follow-up assays come after a bar, where shown); ! = a repeat was not active. Calls follow the shape of the dose curve; as a rule, active = well fitted curve in the direction sought with a large enough effect; inconclusive = small, poorly fitted or top-dose-only effect, or another doubt; inactive = no such curve, though single readings can be large; an effect the other way counts as inactive or inconclusive.

Cc1cccc(OCCn2c(CCNC(=O)C3CCCCC3)nc3ccccc32)c1	none (no result: Cruzain inh Det, Cruzain inh noDet) | Papain inh inactive
CCn1nc(-c2ccc(C)cc2)nc2c(=O)n(C)c(=O)nc1-2	none (no result: Cruzain inh Det, Cruzain inh noDet) | Papain inh inactive
CCOC(=O)c1cc2c(=O)n3ccccc3nc2n(CCCOC)c1=NC(=O)c1c(-c2c(F)cccc2Cl)noc1C	none
O=C(NCCN1C(=O)S/C(=C\c2ccc(Cl)cc2)C1=O)c1ccc(F)c(S(=O)(=O)N2CCOCC2)c1	Cruzain inh noDet inconclusive
CC(C)NC(=O)c1nn(C)c2c1CS(=O)(=O)c1ccccc1-2	none
CN(C)c1ccc(-c2nn3c(-c4cc(-c5ccccc5)n[nH]4)nnc3s2)cc1	none (no result: Cruzain inh Det, Cruzain inh noDet) | Papain inh inactive
COC(=O)N[C@@H](c1cccc(F)c1)[C@@H](C)[N+](=O)[O-]	none
CCOC(=O)c1ccc(NC(=O)C2CCCN(c3ccc(Sc4ccc(C)cc4)nn3)C2)cc1 (stereo not drawn)	none
CCn1cc(C(=O)NCCCN(CC(C)C)CC(C)C)c(=O)c2cc(S(=O)(=O)N(C)C3CCCCC3)ccc21	none
COc1nc(C#N)nc(N2CCCC2)n1	none (no result: Cruzain inh Det, Cruzain inh noDet) | Papain inh 4µM
O=c1c(-c2ccc(Cl)cc2)nc2cnc(N3CCNCC3)nc2n1Cc1ccc(F)cc1	none
CCSc1nnc(NC(=O)c2csc3c2CCC(C)C3)s1 (stereo not drawn)	Cruzain inh noDet 13µM
CCOP(=O)(OCC)C(Nc1ccccc1)c1ccc2c(c1)OCO2 (stereo not drawn)	Cruzain inh noDet 13µM
Cc1ccccc1CS(=O)(=O)c1nnc([C@H](CC(C)C)NC(=O)OC(C)(C)C)o1	Cruzain inh Det 12.6µM, Cruzain inh noDet 25.1µM
O=C(Nc1ccccc1)c1ccc2nc(-c3ccco3)c(-c3ccco3)nc2c1	Cruzain inh Det inconclusive, Cruzain inh noDet inconclusive | Papain inh 13µM
CCOc1ccc(-c2cc(C(=O)Nc3ccc(NC(C)=O)cc3)no2)cc1	none
CCOc1nc(C#N)nc(N2CCCCC2)n1	Cruzain inh Det 0.56µM, Cruzain inh noDet 0.5µM | Papain inh 2.2µM
CCOC(=O)c1sc(Nc2nc3c(F)cccc3s2)cc1C	Cruzain inh noDet 16µM
CCN(CC)S(=O)(=O)c1ccc(C(=O)NCCSc2c(-c3ccccc3)[nH]c3ccccc23)cc1	Cruzain inh noDet inconclusive
Nc1nc(N)c2nc(-c3ccccc3)c(N)nc2n1	Cruzain inh Det 32µM!, Cruzain inh noDet 7.9µM! | Papain inh 22µM
CC1(C)Cc2c(C#N)c(NCCN3CCOCC3)nc(-c3ccco3)c2CO1	none
CC1CN(c2oc(-c3cccs3)nc2C#N)CC(C)O1 (stereo not drawn)	Cruzain inh Det 28µM, Cruzain inh noDet inconclusive | Papain inh 20µM
O=C(NCCCN1CCN(c2ccccc2F)CC1)c1cc2c(s1)-c1ccccc1OC2	none
CCN1CCN(c2cc(C)c3cc(NC(=O)/C=C/c4cccc(Cl)c4)ccc3n2)CC1	none
O=C(O)CCCC/C=C\C[C@@H](O)/C=C/C=C/C=C\[C@@H](O)CCCC(=O)O	Cruzain inh Det 13µM, Cruzain inh noDet 4µM
COc1ccc(C(C(=O)NC2CCCCC2)N(C(=O)c2sc(C)nc2C)c2ccccc2)cc1 (stereo not drawn)	none
CCN(CC)c1ccc(/C=N/NS(=O)(=O)c2ccc(C)c([N+](=O)[O-])c2)cc1	none
CN(c1ccccc1)c1nc(C#N)nc(N2CCOCC2)n1	none (no result: Cruzain inh Det, Cruzain inh noDet) | Papain inh 1.3µM
Cc1ccc(NC(=O)Cn2cnc3sc(C(=O)NCCN(C)C)c(C)c3c2=O)cc1Cl	none
CC(C)C(=O)c1cc2c(cc1NC(=O)Nc1cccc3ccccc13)OCCO2	none
O=[N+]([O-])c1ccc(Nc2nc(N/N=C/c3cccc(F)c3)nc(N3CCCC3)n2)cc1	Cruzain inh noDet 16µM
Cc1ccc(C)c(CN2C(=O)c3ccccc3Sc3ccc(C(=O)NCc4ccc5c(c4)OCO5)cc32)c1	Cruzain inh noDet 20µM | Papain inh inactive
COc1ccc(OC)c(S(=O)(=O)Nc2cc3c(C(C)=O)c(C)oc3c3ccccc23)c1	none
COc1ccc(Oc2coc3cc(OC(=O)c4cccs4)ccc3c2=O)cc1	none
CS(=O)(=O)N1CCC[C@@]2(CCN(c3ncccn3)C2)C1	none
N#CCSc1nc2scc(-c3cccs3)c2c(=O)n1CCc1ccccc1	Cruzain inh noDet 16µM | Papain inh inactive
CC1=NN(c2nc(-c3ccc(F)cc3)cs2)C(=O)C1	none
CCn1nc(-c2ccccc2)nc2c(=O)n(C)c(=O)nc1-2	Cruzain inh Det 2.2µM, Cruzain inh noDet 1.3µM | Papain inh inactive
COc1cc(C(=O)Nc2ccc(Oc3ncnc4sc(-c5ccccc5)cc34)cc2)cc(OC)c1OC	none
CCc1ccc(CNC(=O)c2cnc3sc(N4CCCCC4)nn3c2=O)cc1	none
Cc1ccc(O/C=C2/Nn3c(nnc3-c3cc(-c4ccccc4)n[nH]3)S2)cc1	none (no result: Cruzain inh Det, Cruzain inh noDet) | Papain inh inactive
COc1ccc(C(=O)NC2c3ccccc3-c3ccccc32)cc1	Cruzain inh noDet 20µM
COc1ccc(C(=O)N2CCC(c3nc(-c4ccc(S(=O)(=O)N5CCCC5)cc4)no3)CC2)cc1	Cruzain inh noDet inconclusive
CS(=O)(=O)Nc1cccc(-c2nc(NCc3ccccc3)c3ccccc3n2)c1	none
COc1ccc(NC(=O)c2ccc3c(=O)n(Cc4ccco4)c(=S)[nH]c3c2)c(OC)c1	Cruzain inh noDet inconclusive
Cc1ccc(COc2ccc3oc(-c4ccccc4)c(C(=O)O)c3c2)cc1	Cruzain inh Det inconclusive, Cruzain inh noDet 20µM | Papain inh 32µM
COc1cccc(Nc2nnc(SCc3nc4ccccc4s3)s2)c1	none
CC(=O)c1nnn(-c2nc(C#N)nc(N3CCOCC3)n2)c1C	none (no result: Cruzain inh Det, Cruzain inh noDet) | Papain inh inactive
COCCn1c(C)cc(C2=NNC(=Nc3ccccc3F)SC2)c1C	none
NS(=O)(=O)c1ccc(N/C=C\C(=O)c2ccc3ccccc3c2)cc1	Cruzain inh Det 8.9µM, Cruzain inh noDet 6.3µM | Papain inh inactive
CCc1cccc(N2C(=O)CS(=O)(=O)C23C(=O)N(Cc2ccc(F)cc2)c2ccc(C)cc23)c1 (stereo not drawn)	Cruzain inh noDet inconclusive
O=C(NCc1ccco1)C(Cc1ccccc1)N1C(=O)C2C3C=CC(C3)C2C1=O (stereo not drawn)	Cruzain inh Det 25µM
Cc1cc(C)cc(NC(=O)CCS(=O)(=O)c2ccc3nc(C)sc3c2)c1	none
COc1ccc(CNC(=O)C2CCN(C(=O)N3CCOc4ccc(Cl)cc43)CC2)cc1	none
Cn1cccc1CC(=O)NNC(=S)Nc1ccc(Cl)cc1Cl	none
COc1ccc(-c2ccc(=O)n(CC(=O)Nc3ccc(C)cc3C)n2)cc1	none
Cc1ccc(NC(=O)Cn2cnc3c(oc4ccccc43)c2=O)cc1Cl	Cruzain inh noDet inconclusive
CCNc1nc(C#N)nc(N2CCOCC2)n1	none (no result: Cruzain inh Det, Cruzain inh noDet) | Papain inh 3.2µM
CCOC(=O)CNc1nc(C#N)nc(N2CCOCC2)n1	Cruzain inh Det 2.2µM, Cruzain inh noDet 2µM | Papain inh 2.2µM
Cc1sc2ncnc(SCC(=O)c3ccc4c(c3)OCCO4)c2c1-c1ccccc1	Cruzain inh noDet 32µM
CS(=O)(=O)N1CCC(N2CCN(Cc3ccccc3)C(=O)C2=O)CC1	none
CCc1ccc(NC(=O)c2cc(C(C)=O)n3ccccc23)cc1	Cruzain inh noDet inconclusive
Cc1c(Cl)cccc1NC(=O)CN1C(=O)c2ccccc2Sc2ncccc21	none
CCCn1nnc(NC(=S)NC(=O)c2cccs2)n1	none
COc1ccccc1NC(=O)NCc1ccc2c(c1)OCO2	none
Cc1ccc2occ(CC(=O)Nc3c(C)cccc3C)c2c1	Cruzain inh noDet inconclusive
Cc1cc(OCCCn2c(CCNC(=O)C3CCCCC3)nc3ccccc32)ccc1Cl	Cruzain inh Det 1.4µM | Papain inh 13µM
Cc1ccc(Cl)cc1NC(=O)C1CCN(C(=O)c2cnn(-c3ccccc3)c2-n2cccc2)CC1	Cruzain inh noDet inconclusive
COc1ccc(S(=O)(=O)NCCC(C)C)cc1OC	none

Assay outcomes deposited in PubChem by National Center for Advancing Translational Sciences (NCATS).
